The nature of assay [1]: qHTS assay to identify small molecule agonists of the TGF-beta/Smad signaling pathway (AID 1346859; active = well fitted activation curve with a large enough effect in the signal ratio in the repeat runs, not every such curve was filed as active; the % refers to the signal ratio). To be noted: SBE-bla HEK293T, TGF-beta/Smad beta-lactamase reporter, 5 h; series mostly up to 76.8 µM. In short, it runs like this:
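Each well held 4,000 SBE-bla HEK 293T cells incubated overnight before compound addition; 5 hr later the cleavable FRET substrate went on for 2 hr at room temperature, and fluorescence was read at two emissions.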
Background: qHTS replaces the single test concentration by a dilution series.

The nature of assay [2]: Human pregnane X receptor (PXR) small molecule agonists, qHTS cell viability counter screen (AID 1346977). Note: nearly all actives have a fitted effect of over 50% in size. As to conditions: PXR-Luc HepG2 viability, CellTiter-Fluor, 24 h; series mostly up to 92.4 µM. In short, it runs like this:
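Tox21 qHTS format; PXR-Luc HepG2, 2,000/well, charcoal-stripped FBS 5%. Cpd exposure 24hr. Read: CellTiter-Fluor fluorescence, multiplexed with luciferase.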

Assay [3] can be described thus: Caspase-3/7 induction in HepG2 cells by small molecules, qHTS assay (AID 1346978). Note: nearly all actives have a fitted effect of over 15% in size. To be noted: HepG2 caspase-3/7 activation, Caspase-Glo luminescence, 17 h; series mostly up to 92.4 µM. A digest of the protocol: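 Caspase-3/7 induction was measured by Caspase-Glo 3/7 luminescence (30 min, room temperature) after a 17 hr compound exposure of wild-type HepG2 cells seeded at 2,000 per well and pre-incubated 5 hr.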

The nature of assay [4]: Caspase-3/7 induction in CHO-K1 cells by small molecules, qHTS cell viability counter screen (AID 1346979). Note: nearly all actives have a fitted effect of over 35% in size. To be noted: CellTiter-Fluor fluorescence, 17 h; series mostly up to 92.4 µM. A digest of the protocol: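 CellTiter-Fluor viability check, qHTS format: wild-type CHO-K1, 16hr compound treatment, 1hr reagent incubation, fluorescence read.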
Assay [5] in a line: Caspase-3/7 induction in CHO-K1 cells by small molecules, qHTS assay (AID 1346980). Note: nearly all actives have a fitted effect of over 15% in size. As to conditions: CHO-K1 caspase-3/7 induction, Caspase-Glo luminescence, 17 h; series mostly up to 92.4 µM. In short, it runs like this:
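Luminescent Caspase-Glo 3/7 read (30min, room temperature) quantified apoptosis induction. Cells were wild-type CHO-K1, treated with compound for 17hr at 37 C and 5% CO2.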

A short description of assay [6]: Caspase-3/7 induction in HepG2 cells by small molecules, qHTS cell viability counter screen (AID 1346981). Note: nearly all actives have a fitted effect of over 30% in size. To be noted: CellTiter-Fluor fluorescence, 17 h; series mostly up to 92.4 µM. In short, it runs like this:
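Viability determined by CellTiter-Fluor fluorescence in HepG2 wells also used for the luminescent Caspase-Glo 3/7 read. Compounds were present for 16 hr at 37 C, 5% CO2 before reagent addition.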

Assay [7] addresses Nuclear receptor subfamily 1 group I member 2 (Homo sapiens) (UniProt O75469). The assay can be described thus: Human pregnane X receptor (PXR) small molecule agonists, qHTS assay (AID 1346982). Note: nearly all actives have a fitted effect of over 35% in size. Note: potency is the fitted concentration of half-maximal effect. As to conditions: PXR-Luc HepG2, CYP3A4 luciferase reporter, 24 h; series mostly up to 92.4 µM. In short, it runs like this:
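Compound-induced hPXR transactivation of a CYP3A4 luciferase reporter was scored in HepG2 PXR-Luc cells over 24 hr at 37 C, 5% CO2, by luminescence.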

Assay [8] concerns the target Nuclear receptor subfamily 1 group I member 2 (Rattus norvegicus) (UniProt Q9R1A7). The assay can be described thus: Rat pregnane X receptor (rPXR) activation by small molecules, qHTS assay (AID 1346983). Note: nearly all actives have a fitted effect of over 20% in size. As to conditions: rPXR luciferase reporter cells, One-Glo luminescence, 24 h; max activation: hits give high values. In short, it runs like this:
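Luminescent readout (One-Glo luciferase, 30 min room temperature) followed 24 hr compound treatment at 37 C of rPXR cells plated 2,000 per well and preincubated 5hr; qHTS format with compounds delivered in DMSO.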

The target of assay [9] is Thyrotropin-releasing hormone receptor (Homo sapiens) (UniProt P34981). The assay can be described thus: qHTS assay to identify small molecule antagonists of the thyrotropin-releasing hormone receptor (TRHR) signaling pathway (AID 1346877; active = well fitted inhibition curve with a large enough effect in the repeat runs, not every such curve was filed as active). To be noted: TRHR-HEK293, TRH-induced calcium fluorescence, antagonist mode; series mostly up to 51.3 µM. A digest of the protocol:
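Following an 18 h incubation at 37 °C and a 2 h calcium dye load, TRHR-HEK293 cells were exposed to compound (5 min, room temperature) and challenged with TRH, 1 nM final.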

Assay [10] shares this target. The assay can be described thus: qHTS assay to identify small molecule agonists of the thyrotropin-releasing hormone receptor (TRHR) signaling pathway (AID 1346891; calls by dose curve). To be noted: TRHR-HEK293 calcium fluorescence, agonist mode; series mostly up to 57.6 µM. In short, it runs like this: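 Screening of agonists relied on calcium signalling in HEK293 cells expressing human TRHR: dye loading 2 h at 37 °C preceded compound addition and a 3-min fluorescence time course.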

A number with no mark means an inactive call. Records with an inconclusive call do not appear. Calls of active or inactive are those of the source. Unless noted, calls come from the whole dose curve; as a rule, active = well fitted curve in the direction sought with a large enough effect in the repeat runs; inconclusive = weak or mixed curves; inactive = no such curve, though single readings can be large; an effect the other way counts as inactive or inconclusive.
% is set by controls: 0 for no effect and ±100 for the full control effect.

Nuclear receptor subfamily 1 group I member 2 (Rattus norvegicus), sequence (Q9R1A7 whole entry, looked up): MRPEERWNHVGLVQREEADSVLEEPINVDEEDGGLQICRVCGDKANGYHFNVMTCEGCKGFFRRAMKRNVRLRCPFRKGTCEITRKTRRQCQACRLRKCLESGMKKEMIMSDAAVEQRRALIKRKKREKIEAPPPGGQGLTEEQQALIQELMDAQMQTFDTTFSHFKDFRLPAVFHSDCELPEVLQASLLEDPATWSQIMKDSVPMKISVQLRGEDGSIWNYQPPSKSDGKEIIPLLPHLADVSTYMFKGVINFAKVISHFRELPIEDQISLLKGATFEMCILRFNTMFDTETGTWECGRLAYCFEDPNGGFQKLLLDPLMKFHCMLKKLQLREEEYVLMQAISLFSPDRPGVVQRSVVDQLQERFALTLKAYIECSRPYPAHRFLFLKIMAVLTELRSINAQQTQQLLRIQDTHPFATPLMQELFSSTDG
Nuclear receptor subfamily 1 group I member 2 (Homo sapiens), sequence (O75469 whole entry, looked up): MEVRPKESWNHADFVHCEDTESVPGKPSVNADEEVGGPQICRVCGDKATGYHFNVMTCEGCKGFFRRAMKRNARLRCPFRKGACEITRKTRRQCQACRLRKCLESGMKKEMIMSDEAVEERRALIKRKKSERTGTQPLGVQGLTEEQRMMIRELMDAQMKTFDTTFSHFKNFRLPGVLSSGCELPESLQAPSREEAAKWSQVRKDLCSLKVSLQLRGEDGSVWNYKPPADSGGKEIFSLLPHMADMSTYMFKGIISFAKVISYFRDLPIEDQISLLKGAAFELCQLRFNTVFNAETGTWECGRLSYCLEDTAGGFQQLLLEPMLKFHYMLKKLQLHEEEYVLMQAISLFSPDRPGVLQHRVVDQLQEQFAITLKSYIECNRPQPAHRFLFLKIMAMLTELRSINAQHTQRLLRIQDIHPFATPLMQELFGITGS
Thyrotropin-releasing hormone receptor (Homo sapiens), sequence (P34981 whole entry, looked up): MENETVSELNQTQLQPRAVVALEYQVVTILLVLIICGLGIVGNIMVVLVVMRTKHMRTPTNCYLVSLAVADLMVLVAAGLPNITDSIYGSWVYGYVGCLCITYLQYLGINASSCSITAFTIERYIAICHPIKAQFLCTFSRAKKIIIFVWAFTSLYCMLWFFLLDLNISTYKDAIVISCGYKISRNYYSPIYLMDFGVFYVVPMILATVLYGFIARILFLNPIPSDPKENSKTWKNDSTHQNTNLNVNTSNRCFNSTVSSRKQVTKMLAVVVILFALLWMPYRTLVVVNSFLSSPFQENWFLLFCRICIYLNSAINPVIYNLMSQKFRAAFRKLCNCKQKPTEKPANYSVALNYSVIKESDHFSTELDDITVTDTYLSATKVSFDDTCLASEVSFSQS

For `CCCCN=C(N)N=C(N)N`, the molecule was called inactive in [1], in assay [2], in assay [3], in [5] and in assay [6]. Moreover, the Potency entry in [4] and in assay [7] was “inactive” throughout. Further, in assay [8], the max activation is -2.74%.

Consider `Nc1nc(Cl)cc(Cl)n1`, for which the outcome in [9], in assay [2], in assay [3], in assay [5] and in [6] was inactive. The Potency entry in assay [10] and in assay [7] was “inactive” throughout.

Consider `Cc1cc(C)c(C)c(C)c1`, for which the outcome in [1], in assay [2], in assay [3], in [5] and in assay [6] was inactive. Moreover, the Potency result in assay [4] and in assay [7] was “inactive” in each case.

Turning to `CC(C)OCCO`, the outcome in assay [1], in assay [2], in [3], in assay [5] and in [6] was inactive. Also, the Potency result in [4] and in [7] was “inactive” in each case.

As for `Cc1ccc(N)nc1`, the outcome in assay [1], in [2], in [3], in assay [5] and in assay [6] was inactive. Also, the Potency result in assay [7] was “inactive”.

As to `c1cc2ccc3ccc4ccc5cccc6c(c1)c2c3c4c56`, the activation in assay [1] is 25.1% [at 2.72 µM]; in assay [7] it was 3.44% [at 3.27 µM]. Moreover, the activity change, negative = cytotoxicity in assay [2] was 0.555% [at 3.27 µM]; in assay [4], 14.9% [at 3.27 µM]; in [6], -2.99% [at 3.27 µM]. For the same molecule, the caspase activation in [3] was 1.34% [at 3.27 µM]. Besides, the caspase-3/7 activation in assay [5] was 0.273% [at 3.27 µM].

For `C/C=C(\C)C(=O)OC/C=C(\C)CCC=C(C)C`, the call in assay [1], in assay [2], in [3], in assay [5] and in assay [6] was inactive. The Potency result in assay [4] and in assay [7] was “inactive” each time.

With `C=CC(=O)OCCOCCOCC`, the molecule was called inactive in assay [1], in [2], in [3], in assay [5] and in assay [6]. The Potency result in assay [7] is “inactive”.

Turning to `CC/C=C/CCCCCCCCCCOC(C)=O`, the molecule was classed as inactive in [1], in [2], in [3], in assay [5] and in assay [6]. The Potency entry in assay [7] is “inactive”.

In the case of `CCOC(=O)[C@H](CCc1ccccc1)N[C@H]1CS[C@H](c2cccs2)CN(CC(=O)O)C1=O`, the outcome in assay [1], in assay [2], in [3], in [5] and in assay [6] was inactive. In addition, the Potency result in assay [4] and in assay [7] was “inactive” throughout. For the same molecule, the max activation in [8] was -2.69%.

Take `O=Cc1ccccc1S(=O)(=O)O`: the molecule was called inactive in [1], in assay [2], in [3], in assay [5] and in [6]. Besides, the Potency result in assay [7] is “inactive”.

As to `CC(O)CCCCn1c(=O)c2c(ncn2C)n(C)c1=O` (configuration not stated), the molecule was classed as inactive in [1], in assay [2], in assay [3], in assay [5] and in assay [6]. Moreover, the Potency entry in assay [4] and in assay [7] was “inactive” in each case. The max activation in assay [8] is -1.02%.

As to `O=C(O)Cc1c(Cl)ccc(Cl)c1Cl`, the result in assay [9], in [2], in assay [3], in [5] and in assay [6] was inactive. The Potency entry in assay [10] and in assay [7] was “inactive” throughout.

With `O=CN1CCCCC1`, the call in [1], in [2], in assay [3], in [5] and in assay [6] was inactive. Besides, the Potency entry in assay [7] is “inactive”.

For `C=CCOC(=O)CCCCCCCC`, the molecule was called inactive in assay [1], in [2], in [3], in [5] and in [6]. In addition, the Potency entry in assay [7] was “inactive”.

Take `Clc1ccc2c(c1)Nc1ccccc1S2`: the molecule was classed as inactive in assay [1], in [2], in assay [3], in [5] and in assay [6]. The Potency entry in assay [4] was “inactive”. Besides, the Potency in [7] is 33.5 µM (active).

As to `CC(=O)OCC(=O)[C@@]1(O)CC[C@H]2[C@@H]3CCC4=CC(=O)C=C[C@]4(C)[C@H]3[C@@H](O)C[C@@]21C`, the outcome in assay [1], in assay [2], in assay [3], in assay [5] and in [6] was inactive. In addition, the Potency entry in assay [7] is “inactive”.

For the molecule `COc1cc(C(=O)NC2CCCNC2)cc(OC)c1OC` (configuration not stated), the result in assay [1], in assay [2], in assay [3], in assay [5] and in assay [6] was inactive. In assay [7], the Potency entry was “inactive”.

With `CC(CC(=O)Cl)CC(C)(C)C` (configuration not stated), the result in assay [1], in [2], in [3], in assay [5] and in assay [6] was inactive. Also, in assay [7], the Potency entry was “inactive”.

With `O=C(O)COc1ccc2ccccc2c1`, the outcome in assay [9], in [2], in assay [3], in assay [5] and in assay [6] was inactive. Also, the Potency result in assay [10] and in [7] was “inactive” each time.

As to `CCOC(=O)COc1ccc2c(C)c(CCN(CC)CC)c(=O)oc2c1Cl`, the result in assay [9], in [2], in [3], in assay [5] and in assay [6] was inactive. Moreover, the Potency result in assay [10] and in [7] was “inactive” throughout. In assay [8], the max activation was 4.23%.

Consider `CCCCC(CC)CCC(CC(C)C)OS(=O)(=O)O` (configuration not stated), for which the outcome in [1], in [2], in assay [3], in assay [5] and in assay [6] was inactive. In addition, the Potency result in assay [7] is “inactive”. The max activation in assay [8] is -2.27%.

For `O=S(=O)(O)c1cc(I)c(O)c2ncccc12`, the result in [1], in assay [2], in [3], in assay [5] and in assay [6] was inactive. Moreover, the Potency result in [4] and in assay [7] was “inactive” each time. Besides, the max activation in [8] was -0.763%.

Turning to `CC(=O)c1ccc2ccc3ccccc3c2c1`, the molecule was called inactive in assay [1], in assay [2], in assay [3], in assay [5] and in assay [6]. Besides, the Potency in assay [7] was 60.8 µM (active).

As to `CCO/C=C1\N=C(c2ccccc2)OC1=O`, the result in [1], in assay [2], in assay [3], in assay [5] and in assay [6] was inactive. Besides, the Potency result in assay [4] and in assay [7] was “inactive” in each case.

Consider `N#Cc1cc(NC(=O)C(=O)O)c(Cl)c(NC(=O)C(=O)O)c1`, for which the outcome in [1], in assay [2], in assay [3], in [5] and in assay [6] was inactive. Further, in assay [7], the Potency result is “inactive”.

As to `Cc1cccc(N)n1`, the outcome in assay [1], in assay [2], in [3], in [5] and in [6] was inactive. Further, the Potency entry in [7] was “inactive”.

Turning to `C[C@H]1COc2c(C3(N)CC3)c(F)cc3c(=O)c(C(=O)O)cn1c23`, the call in [1], in assay [2], in assay [3], in [5] and in assay [6] was inactive. Also, the Potency result in [4] and in assay [7] was “inactive” each time. The max activation in [8] was -2.87%.

As for `Nc1ccc(C(=O)NCC(=O)O)cc1`, the call in assay [1], in assay [2], in assay [3], in assay [5] and in assay [6] was inactive. Further, in [7], the Potency entry was “inactive”. In addition, in [8], the max activation was -2.15%.

For `CCOC(=O)c1ccc(N(C)C)cc1`, the call in [1], in [2], in assay [3], in assay [5] and in [6] was inactive. For the same molecule, the Potency entry in [4] is “inactive”. Also, the Potency in assay [7] is 54.5 µM (active).

As for `O=P(O)(O)C(O)(Cc1cccnc1)P(=O)(O)O`, the molecule was classed as inactive in assay [1], in assay [2], in assay [3], in [5] and in [6]. Further, the Potency entry in assay [4] and in assay [7] was “inactive” in each case. In addition, the max activation in assay [8] was -2.56%.
